{"source": "PubChem BioAssay (NCI)", "note": "Compounds without any hit were thinned out: in the full panel of roughly 83,000, 20% have a hit.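 Single-dose data. Exposure time 48 hours. Values below 10 considered active.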 A number with no mark means an inactive call. Activity calls are given as the source filed them.", "data": [{"system": "MDA-MB-231 breast", "assay": "NCI-60 one-dose screen, 48 h (100 = growth as untreated, 0 = no growth, -100 = all killed)", "conditions": "10 µM unless noted", "values": [{"smiles": "CCOC(=O)c1c(Nc2ccccc2)nn2c(N)c(C#N)c(-c3ccccc3)nc12", "growth": "63.9%"}, {"smiles": "COC(=O)c1ccc(NC(=S)N2CCc3ccc([N+](=O)[O-])cc3C2)cc1O", "growth": "94.5%"}, {"smiles": "CCCC(=O)NC(c1cccc(N(C)C)c1)c1cc(C)c2cccnc2c1O", "note": "(centres undefined)", "growth": "48.2%"}, {"smiles": "COc1cc(/C=C/C(=O)c2cc(OC)c(OC)c(OC)c2)ccc1Oc1nc(NCCO)nc(N2CCOCC2)n1", "growth": "19.4%"}, {"smiles": "CS(=O)(=O)c1ccc(-n2cc(/C=C/C(=O)c3ccc(NC(=O)CO[N+](=O)[O-])cc3)c(-c3ccc(Cl)cc3)n2)cc1", "growth": "79.5%"}, {"smiles": "Cc1cc2nc3c4cc(Cl)ccc4n(CC(=O)NCCN(C)C)c3nc2cc1C", "growth": "53.2%"}, {"smiles": "Cc1cc2nc3c4cc(Cl)ccc4n(CC(=S)NCCN(C)C)c3nc2cc1C", "growth": "-71.8% (active)"}, {"smiles": "NS(=O)(=O)c1ccc(Nc2nc(SCC(=O)c3ccc(Cl)cc3)nc3ccccc23)cc1", "growth": "87.9%"}, {"smiles": "Clc1ccc2oc3c(NCCCN4CCOCC4)c4ccccc4nc3c2c1", "growth": "25.2%"}, {"smiles": "Cc1ccc(/C=C/c2nn3c(-c4ccco4)nnc3s2)cc1C", "growth": "94.8%"}, {"smiles": "N=C1CC(=O)NN1C(=O)CSc1nc2sc3c(c2c(=O)n1-c1ccc(Cl)cc1)CCCC3", "growth": "87.7%"}, {"smiles": "O=C(NNc1nc2cc(F)ccc2n2c(CN3CC4(COC4)C3)ccc12)c1cnccn1", "growth": "30.6%"}, {"smiles": "COc1cc2nc(-c3ccc(C)cc3)cc(OCCCNCC3CCCO3)c2cc1OC", "note": "(centres undefined)", "growth": "59.1%"}, {"smiles": "CS(=O)(=O)c1ccc(-c2nc3ccccn3c2C=Nc2ccc(Cl)cc2)cc1", "growth": "85.5%"}]}]}
